Test [1] can be described thus: BSK_4H_Eotaxin3: BioMAP Diversity Plus: 4H Assay for Eotaxin 3 Biomarker Activity (AID 2283000).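 On outcome: CCL26 protein level quantified by ELISA in parallel with SRB cytotoxicity check.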 As to conditions: primary human endothelial cells (HUVEC); actives raise or lower the signal. In outline:
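Eotaxin-3 (CCL26) levels were measured by ELISA in HUVEC primary cultures 24 h post-dosing. Gain or loss of signal was fitted in both directions, with DMSO serving as baseline and negative control.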

Test [2] deals with human Peroxisome Proliferator-activated Receptor delta (PPARd), PPARD (gene 5467) (UniProt Q03181). Nature of the test: ATG_PPARd_TRANS: Attagene TRANS-FACTORIAL HepG2 Assay for human Peroxisome Proliferator-activated Receptor delta (PPARd) (AID 2283002; active means hit-call score of the fitted dose curve at least 0.9, where 1 is the maximum). An outline of the steps:
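Multiplexed trans-activation format: HepG2 liver cells expressing exogenous NR-Gal4 chimeras and GAL4-UAS reporters were exposed for 24 h. Reporter mRNA was detected by RT-PCR with capillary electrophoresis fluorescence; activity fitted as gain of signal relative to DMSO.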

Read-out in test [3]: Intercellular Adhesion Molecule 1 (ICAM1), ICAM1 (gene 3383)
In words: BSK_3C_ICAM1: BioMAP Diversity Plus: 3C Assay for Intercellular Adhesion Molecule 1 (ICAM1) Biomarker Activity (AID 2283003). Conditions: primary human endothelial cells (HUVEC); actives raise or lower the signal. An outline of the steps:
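ELISA readout of ICAM1 in human umbilical vein endothelial cells in the 3C system, taken 24 h post-dose. Gain or loss of signal versus DMSO was fitted in both directions, with SRB total-protein staining run in parallel.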

The nature of test [4]: BSK_3C_Proliferation: Cell Proliferation Assessment in the BioMAP Diversity Plus: 3C Assay (AID 2283006).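 On AC50: potency may reflect either rise or fall in cell number versus DMSO.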 Conditions: primary human endothelial cells (HUVEC). In outline: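 Proliferation as total protein: sulforhodamine B (0.1%) stain of TCA-fixed subconfluent human umbilical vein endothelial cells, absorbance 560 nm, 48 h after dosing. Activity fitted in both directions against DMSO baseline.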

Test [5] concerns the target Peroxisome proliferator-activated receptor gamma (Homo sapiens) (UniProt P37231). Nature of the test: ATG_PPARg_TRANS: Attagene TRANS-FACTORIAL HepG2 Assay for human Peroxisome Proliferator-activated Receptor-gamma (PPARg) (AID 2283007; active means hit-call score of the fitted dose curve at least 0.9, where 1 is the maximum). In outline: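 Multiplexed reporter transcription units in HepG2, 24 h dosing, reporter transcripts quantified by fluorescent RT-PCR and capillary electrophoresis. Increase over DMSO scored.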

Test [6] has as its target Nuclear receptor subfamily 1 group I member 2 (Homo sapiens) (UniProt O75469). Nature of the test: ATG_PXR_TRANS: Attagene TRANS-FACTORIAL HepG2 Assay for human Pregnane X Receptor (PXR) (AID 2283008; active means hit-call score of the fitted dose curve at least 0.9, where 1 is the maximum). An outline of the steps: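 Trans-factorial format: exogenous NR-Gal4 fusion activity, not endogenous factor, in transfected human HepG2 liver cells. After 24 h dosing, RNA isolated, reverse-transcribed, amplified and resolved by capillary electrophoresis; induction scored versus DMSO.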

Test [7] has as its target human Retinoic Acid Receptor gamma (RARg), RARG (gene 5916) (UniProt P13631). In words: ATG_RARg_TRANS: Attagene TRANS-FACTORIAL HepG2 Assay for human Retinoic Acid Receptor gamma (RARg) (AID 2283009; active means hit-call score of the fitted dose curve at least 0.9, where 1 is the maximum). An outline of the steps:
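Transactivation of exogenous RARg-Gal4 fusion measured as reporter transcript induction after 24 h in transfected HepG2 cells. RNA reverse-transcribed, amplified, fluorescently labeled and resolved by capillary electrophoresis; increase relative to DMSO.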

The target of test [8] is Retinoic acid receptor RXR-alpha (Homo sapiens) (UniProt P19793). In words: ATG_RXRa_TRANS: Attagene TRANS-FACTORIAL HepG2 Assay for human Retinoid X Receptor alpha (RXRa) (AID 2283012; active means hit-call score of the fitted dose curve at least 0.9, where 1 is the maximum). In outline:
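TRANS format reporting activity of exogenous RXRa-Gal4 chimera in transiently transfected HepG2, 24 h exposure. Reporter transcripts quantified by RT-PCR with capillary electrophoresis, with gain of signal scored relative to DMSO.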

Test [9] deals with human Thyroid Receptor alpha (THRa1), THRA (gene 7067) (UniProt P10827). Nature of the test: ATG_THRa1_TRANS: Attagene TRANS-FACTORIAL HepG2 Assay for human Thyroid Receptor alpha (THRa1) (AID 2283014; active means hit-call score of the fitted dose curve at least 0.9, where 1 is the maximum). In outline: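 HepG2 cells transiently transfected with chimeric NR-Gal4 and GAL4-UAS reporter units, dosed 24 h. Reporter mRNA quantified by RT-PCR, fluorescent labeling, HpaI digestion and capillary electrophoresis; gain-of-signal fit versus DMSO.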

Read-out in test [10]: E-selectin (Homo sapiens) (UniProt P16581)
Nature of the test: BSK_3C_Eselectin: BioMAP Diversity Plus: 3C Assay for Eselectin Biomarker Activity (AID 2283015).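 On outcome: cell surface E-selectin protein quantified by ELISA 24 h after dosing.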 Conditions: primary human endothelial cells (HUVEC); actives raise or lower the signal. An outline of the steps: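 Primary human umbilical vein endothelial cells (3C system), read 24 h after compound addition; E-selectin measured by ELISA. Bidirectional curve fitting against DMSO baseline; cytotoxicity by parallel SRB total-protein staining.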

Read-out in test [11]: Interleukin-1 alpha (IL1a), IL1A (gene 3552)
Nature of the test: BSK_BE3C_IL1a: BioMAP Diversity Plus: BE3C Assay for Interleukin-1 alpha (IL1a) Biomarker Activity (AID 2283016). As to conditions: primary human bronchial epithelial cells; actives raise or lower the signal. An outline of the steps: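 IL-1a measured by ELISA after 24 h treatment of human primary bronchial epithelial cells, with gain or loss of signal fitted versus DMSO. Parallel cultures stained with SRB gauge overt cytotoxicity.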

Read-out in test [12]: Monocyte Chemoattractant Protein-1 (MCP1), CCL2 (gene 6347)
In words: BSK_3C_MCP1: BioMAP Diversity Plus: 3C Assay for Monocyte Chemoattractant Protein-1 (MCP1) Biomarker Activity (AID 2283017). As to conditions: primary human endothelial cells (HUVEC); actives raise or lower the signal. An outline of the steps:
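Human umbilical vein endothelial cells (3C system) exposed to chemicals for 24 h; MCP-1 quantified by ELISA against the DMSO baseline with bidirectional fitting, and parallel SRB staining used to assess cytotoxicity.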

Read-out in test [13]: Monocyte Chemoattractant Protein-1 (MCP1), CCL2 (gene 6347)
Nature of the test: BSK_4H_MCP1: BioMAP Diversity Plus: 4H Assay for Monocyte Chemoattractant Protein-1 (MCP1) Biomarker Activity (AID 2283018). Conditions: primary human endothelial cells (HUVEC); actives raise or lower the signal. In outline: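 ELISA of MCP-1 (CCL2) 24 h after chemical dosing of HUVEC in the BioMAP 4H system. Gain or loss versus DMSO fitted; parallel SRB staining (560 nm) tracked overt cytotoxicity.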

Read-out in test [14]: Human Leukocyte Antigen - DR isotype (HLADR), HLA-DRA (gene 3122)
Nature of the test: BSK_3C_HLADR: BioMAP Diversity Plus: 3C Assay for Human Leukocyte Antigen - DR isotype (HLADR) Biomarker Activity (AID 2283019). As to conditions: primary human endothelial cells (HUVEC); actives raise or lower the signal. An outline of the steps: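 HUVEC monoculture, HLA-DR measured by ELISA 24 h after chemical dosing. Fitted bidirectionally against DMSO baseline; parallel SRB staining assessed cytotoxicity, with 3C proliferation read by SRB at 48 h.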

Read-out in test [15]: Interleukin-8 (IL8), CXCL8 (gene 3576)
In words: BSK_3C_IL8: BioMAP Diversity Plus: 3C Assay for Interleukin-8 (IL8) Biomarker Activity (AID 2283020). As to conditions: primary human endothelial cells (HUVEC); actives raise or lower the signal. In outline:
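IL-8 was measured by ELISA in HUVEC cultures 24 h after chemical dosing, with gain or loss of signal fitted relative to DMSO. Parallel SRB total-protein staining tracked overt cytotoxicity.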

Test [16] has as its target human Peroxisome Proliferator-activated Receptor alpha (PPARa), PPARA (gene 5465) (UniProt Q07869). In words: ATG_PPARa_TRANS: Attagene TRANS-FACTORIAL HepG2 Assay for human Peroxisome Proliferator-activated Receptor alpha (PPARa) (AID 2283001; active means hit-call score of the fitted dose curve at least 0.9, where 1 is the maximum). In outline: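 Cells (HepG2) are transfected with multiple reporter transcription units, exposed to chemical for 24 h, then total RNA is reverse-transcribed and amplified. Labelled products are quantified by capillary electrophoresis; induction is referenced to DMSO.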

For test [17], the target named is human RAR-related Orphan Receptor beta (RORb), RORB (gene 6096) (UniProt Q92753). Nature of the test: ATG_RORb_TRANS: Attagene TRANS-FACTORIAL HepG2 Assay for human RAR-related Orphan Receptor beta (RORb) (AID 2283010; active means hit-call score of the fitted dose curve at least 0.9, where 1 is the maximum). In outline:
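Read-out is reporter mRNA induction, quantified by RT-PCR with fluorescent capillary electrophoresis, 24 h post-dose in transiently transfected HepG2 expressing exogenous NR-Gal4 chimera. Activity fitted upward versus DMSO.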

Test [18] addresses human RAR-related Orphan Receptor gamma (RORg), RORC (gene 6097) (UniProt P51449). In words: ATG_RORg_TRANS: Attagene TRANS-FACTORIAL HepG2 Assay for human RAR-related Orphan Receptor gamma (RORg) (AID 2283011; active means hit-call score of the fitted dose curve at least 0.9, where 1 is the maximum). In outline: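 HepG2 cells transiently transfected with GAL4-UAS reporter units and chimeric RORg-Gal4 construct; after 24 h chemical exposure, reporter mRNA measured by RT-PCR with fluorescent capillary electrophoresis, gain of signal fitted against DMSO.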

In test [19] the target is human Retinoid X Receptor beta (RXRb), RXRB (gene 6257) (UniProt P28702). In words: ATG_RXRb_TRANS: Attagene TRANS-FACTORIAL HepG2 Assay for human Retinoid X Receptor beta (RXRb) (AID 2283013; active means hit-call score of the fitted dose curve at least 0.9, where 1 is the maximum). An outline of the steps:
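Readout is reporter transcript induction after 24 h dosing. It is measured by RT-PCR of total RNA followed by fluorescent capillary electrophoresis. HepG2 liver cells carry transfected multiple reporter units driven by an exogenous RXRb-Gal4 fusion; activity is relative to DMSO.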

Test [20] has as its target human Retinoic Acid Receptor beta (RARb), RARB (gene 5915) (UniProt P10826). In words: ATG_RARb_TRANS: Attagene TRANS-FACTORIAL HepG2 Assay for human Retinoic Acid Receptor beta (AID 2283004; active means hit-call score of the fitted dose curve at least 0.9, where 1 is the maximum). In outline: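 HepG2 cells were transiently transfected with GAL4-UAS reporter units that report activity of exogenous chimeric NR-Gal4 proteins, then exposed to compound for 24 h. Reporter mRNA was quantified by RT-PCR with capillary electrophoresis fluorescence, as gain of signal over DMSO.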

Consider seven compounds from PubChem BioAssay (EPA / NIEHS).

Molecules are shown by their SMILES. Records with an inconclusive call do not appear. Active and inactive are the calls of the source. How the source made its calls, unless noted: active means hit-call score of the fitted dose curve at least 0.9, where 1 is the maximum; inactive means score below 0.9.

human Thyroid Receptor alpha (THRa1), THRA (gene 7067), sequence (P10827 whole entry, looked up, the tested form may be a part): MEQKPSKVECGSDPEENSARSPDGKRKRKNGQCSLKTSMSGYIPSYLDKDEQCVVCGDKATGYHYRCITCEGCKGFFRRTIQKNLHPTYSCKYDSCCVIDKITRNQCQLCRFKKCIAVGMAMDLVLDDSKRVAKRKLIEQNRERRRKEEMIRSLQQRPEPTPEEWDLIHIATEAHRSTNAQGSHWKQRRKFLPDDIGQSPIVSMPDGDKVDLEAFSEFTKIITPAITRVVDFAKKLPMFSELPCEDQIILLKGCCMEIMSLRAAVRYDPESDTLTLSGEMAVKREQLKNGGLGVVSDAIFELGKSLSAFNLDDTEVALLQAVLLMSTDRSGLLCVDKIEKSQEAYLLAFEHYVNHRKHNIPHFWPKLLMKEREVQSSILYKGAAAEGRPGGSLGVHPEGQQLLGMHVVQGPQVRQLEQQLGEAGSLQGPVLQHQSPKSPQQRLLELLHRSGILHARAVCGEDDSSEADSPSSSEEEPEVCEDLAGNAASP
human RAR-related Orphan Receptor gamma (RORg), RORC (gene 6097), sequence (P51449 whole entry, looked up, the tested form may be a part): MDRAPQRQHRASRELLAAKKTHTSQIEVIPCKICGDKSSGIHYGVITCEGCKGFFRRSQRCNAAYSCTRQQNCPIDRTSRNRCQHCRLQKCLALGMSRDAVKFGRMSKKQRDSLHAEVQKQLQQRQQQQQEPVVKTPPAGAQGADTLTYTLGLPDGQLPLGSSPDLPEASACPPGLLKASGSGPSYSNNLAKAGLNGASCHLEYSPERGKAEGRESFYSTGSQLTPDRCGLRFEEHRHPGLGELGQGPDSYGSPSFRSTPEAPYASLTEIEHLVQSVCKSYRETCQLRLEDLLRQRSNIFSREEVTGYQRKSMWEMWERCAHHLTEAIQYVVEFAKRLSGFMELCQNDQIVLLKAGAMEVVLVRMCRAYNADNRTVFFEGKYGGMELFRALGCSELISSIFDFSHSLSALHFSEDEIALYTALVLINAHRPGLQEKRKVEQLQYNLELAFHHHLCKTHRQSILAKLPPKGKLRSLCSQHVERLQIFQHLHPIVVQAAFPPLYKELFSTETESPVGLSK
human Peroxisome Proliferator-activated Receptor delta (PPARd), PPARD (gene 5467), sequence (Q03181 whole entry, looked up, the tested form may be a part): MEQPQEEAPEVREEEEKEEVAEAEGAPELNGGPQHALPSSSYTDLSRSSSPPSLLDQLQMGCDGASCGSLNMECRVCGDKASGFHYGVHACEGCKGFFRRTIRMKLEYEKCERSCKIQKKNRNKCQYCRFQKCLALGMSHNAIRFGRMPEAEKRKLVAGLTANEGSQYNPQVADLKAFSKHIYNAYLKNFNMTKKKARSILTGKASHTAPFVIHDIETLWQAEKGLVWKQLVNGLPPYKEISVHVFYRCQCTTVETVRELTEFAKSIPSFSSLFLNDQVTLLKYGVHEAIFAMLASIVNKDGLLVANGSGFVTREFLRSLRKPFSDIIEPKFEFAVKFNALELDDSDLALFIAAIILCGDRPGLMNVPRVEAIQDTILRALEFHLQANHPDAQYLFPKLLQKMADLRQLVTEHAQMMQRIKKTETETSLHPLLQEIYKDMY
E-selectin (Homo sapiens), sequence (P16581 whole entry, looked up): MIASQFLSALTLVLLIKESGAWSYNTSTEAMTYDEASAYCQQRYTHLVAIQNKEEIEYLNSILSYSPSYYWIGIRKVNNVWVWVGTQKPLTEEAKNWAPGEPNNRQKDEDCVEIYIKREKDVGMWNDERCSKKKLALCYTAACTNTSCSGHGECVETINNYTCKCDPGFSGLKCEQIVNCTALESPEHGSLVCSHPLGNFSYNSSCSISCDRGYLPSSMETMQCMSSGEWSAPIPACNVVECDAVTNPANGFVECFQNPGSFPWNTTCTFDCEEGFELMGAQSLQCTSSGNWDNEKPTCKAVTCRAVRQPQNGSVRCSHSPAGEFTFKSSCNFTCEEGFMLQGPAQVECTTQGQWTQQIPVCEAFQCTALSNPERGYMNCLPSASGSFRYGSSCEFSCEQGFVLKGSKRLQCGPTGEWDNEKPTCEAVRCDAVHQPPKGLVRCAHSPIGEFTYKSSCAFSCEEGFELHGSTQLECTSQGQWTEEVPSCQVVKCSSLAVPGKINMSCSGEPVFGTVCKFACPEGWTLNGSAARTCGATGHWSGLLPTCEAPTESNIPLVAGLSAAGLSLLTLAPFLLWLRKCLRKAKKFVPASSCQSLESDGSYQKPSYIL
human Retinoic Acid Receptor gamma (RARg), RARG (gene 5916), sequence (P13631 whole entry, looked up, the tested form may be a part): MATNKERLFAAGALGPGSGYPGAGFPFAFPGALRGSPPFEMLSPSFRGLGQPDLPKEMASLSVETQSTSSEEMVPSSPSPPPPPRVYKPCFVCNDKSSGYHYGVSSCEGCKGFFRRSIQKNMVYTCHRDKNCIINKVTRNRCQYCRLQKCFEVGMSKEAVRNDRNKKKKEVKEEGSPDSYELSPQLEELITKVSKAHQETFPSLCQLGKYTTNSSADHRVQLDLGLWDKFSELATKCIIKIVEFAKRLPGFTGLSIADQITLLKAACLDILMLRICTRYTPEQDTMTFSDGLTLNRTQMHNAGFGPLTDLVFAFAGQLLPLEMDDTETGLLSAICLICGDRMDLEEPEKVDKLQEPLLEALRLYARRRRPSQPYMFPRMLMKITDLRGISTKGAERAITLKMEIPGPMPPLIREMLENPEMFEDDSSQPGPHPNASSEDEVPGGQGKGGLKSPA
Peroxisome proliferator-activated receptor gamma (Homo sapiens), sequence (P37231 whole entry, looked up): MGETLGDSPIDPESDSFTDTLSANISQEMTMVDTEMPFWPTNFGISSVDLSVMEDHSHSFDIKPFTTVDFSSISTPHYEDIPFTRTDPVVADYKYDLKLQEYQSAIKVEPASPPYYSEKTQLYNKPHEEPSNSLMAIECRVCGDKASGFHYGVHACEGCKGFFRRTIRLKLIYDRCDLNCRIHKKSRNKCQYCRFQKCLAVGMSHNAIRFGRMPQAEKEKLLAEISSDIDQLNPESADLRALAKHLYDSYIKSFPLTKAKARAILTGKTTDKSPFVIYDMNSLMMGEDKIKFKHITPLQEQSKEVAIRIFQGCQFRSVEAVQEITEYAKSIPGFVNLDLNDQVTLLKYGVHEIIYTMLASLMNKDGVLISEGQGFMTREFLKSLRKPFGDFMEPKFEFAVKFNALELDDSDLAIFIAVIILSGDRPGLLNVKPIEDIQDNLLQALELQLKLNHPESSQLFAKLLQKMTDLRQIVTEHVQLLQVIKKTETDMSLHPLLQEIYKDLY
human RAR-related Orphan Receptor beta (RORb), RORB (gene 6096), sequence (Q92753 whole entry, looked up, the tested form may be a part): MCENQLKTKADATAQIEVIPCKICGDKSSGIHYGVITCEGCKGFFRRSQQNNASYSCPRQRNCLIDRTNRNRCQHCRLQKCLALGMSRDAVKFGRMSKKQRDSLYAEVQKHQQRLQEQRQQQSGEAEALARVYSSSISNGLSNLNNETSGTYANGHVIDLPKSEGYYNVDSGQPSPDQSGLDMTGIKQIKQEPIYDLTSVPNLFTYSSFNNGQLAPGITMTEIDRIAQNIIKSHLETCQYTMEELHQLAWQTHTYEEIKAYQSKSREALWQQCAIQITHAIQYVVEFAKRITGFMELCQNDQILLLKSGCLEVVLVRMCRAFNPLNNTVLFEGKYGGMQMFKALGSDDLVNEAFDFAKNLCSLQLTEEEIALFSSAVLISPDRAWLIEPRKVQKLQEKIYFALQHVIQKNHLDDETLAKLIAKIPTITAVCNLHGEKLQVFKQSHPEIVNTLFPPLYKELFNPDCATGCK
human Retinoid X Receptor beta (RXRb), RXRB (gene 6257), sequence (P28702 whole entry, looked up, the tested form may be a part): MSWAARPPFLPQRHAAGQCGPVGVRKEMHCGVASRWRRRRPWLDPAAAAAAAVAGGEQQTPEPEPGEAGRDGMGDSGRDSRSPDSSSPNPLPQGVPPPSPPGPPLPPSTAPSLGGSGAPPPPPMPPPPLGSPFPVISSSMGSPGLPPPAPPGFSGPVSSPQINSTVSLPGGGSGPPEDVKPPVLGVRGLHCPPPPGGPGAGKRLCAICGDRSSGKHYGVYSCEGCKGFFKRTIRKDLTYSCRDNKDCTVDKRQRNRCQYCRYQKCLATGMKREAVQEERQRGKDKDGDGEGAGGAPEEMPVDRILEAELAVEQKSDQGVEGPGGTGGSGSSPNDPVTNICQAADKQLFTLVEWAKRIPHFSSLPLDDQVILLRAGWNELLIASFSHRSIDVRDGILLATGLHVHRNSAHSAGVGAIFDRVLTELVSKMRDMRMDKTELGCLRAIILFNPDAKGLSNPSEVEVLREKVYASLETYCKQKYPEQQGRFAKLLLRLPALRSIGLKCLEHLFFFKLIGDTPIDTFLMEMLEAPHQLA
Retinoic acid receptor RXR-alpha (Homo sapiens), sequence (P19793 whole entry, looked up, the tested form may be a part): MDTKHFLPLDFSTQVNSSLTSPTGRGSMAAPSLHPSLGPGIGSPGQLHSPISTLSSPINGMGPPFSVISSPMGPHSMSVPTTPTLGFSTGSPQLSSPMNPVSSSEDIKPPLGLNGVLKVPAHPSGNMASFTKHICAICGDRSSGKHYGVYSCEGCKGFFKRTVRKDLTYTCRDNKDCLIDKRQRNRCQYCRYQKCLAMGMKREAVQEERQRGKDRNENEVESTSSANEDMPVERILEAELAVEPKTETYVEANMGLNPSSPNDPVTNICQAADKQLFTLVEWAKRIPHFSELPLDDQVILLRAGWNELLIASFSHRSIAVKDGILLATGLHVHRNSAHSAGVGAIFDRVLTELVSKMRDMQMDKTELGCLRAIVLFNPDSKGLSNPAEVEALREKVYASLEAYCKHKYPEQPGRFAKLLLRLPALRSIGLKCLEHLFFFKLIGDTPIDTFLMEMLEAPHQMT
Nuclear receptor subfamily 1 group I member 2 (Homo sapiens), sequence (O75469 whole entry, looked up, the tested form may be a part): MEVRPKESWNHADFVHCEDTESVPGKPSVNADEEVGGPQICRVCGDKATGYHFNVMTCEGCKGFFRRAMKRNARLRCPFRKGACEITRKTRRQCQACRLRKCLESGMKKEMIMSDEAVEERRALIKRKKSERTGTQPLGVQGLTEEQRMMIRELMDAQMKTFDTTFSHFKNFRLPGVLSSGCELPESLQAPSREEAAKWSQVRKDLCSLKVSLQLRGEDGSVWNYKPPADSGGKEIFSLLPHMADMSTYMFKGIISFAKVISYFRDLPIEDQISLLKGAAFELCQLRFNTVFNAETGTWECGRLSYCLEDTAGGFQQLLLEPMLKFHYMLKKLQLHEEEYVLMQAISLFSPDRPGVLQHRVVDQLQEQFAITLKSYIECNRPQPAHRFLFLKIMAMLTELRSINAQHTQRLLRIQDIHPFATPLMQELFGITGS

In general, AC50 refers to the concentration at which the activity in the assay is half-maximal. With `CCc1cccc(CC)c1N(COC)C(=O)CCl`, the AC50 is 22.4 µM (active) in test [1]; 28.5 µM (active) in test [4]; 1.79 µM (active) in [5]; 21.2 µM (active) in test [10]; 14.4 µM (active) in test [12]; 22 µM (active) in [13]. For the same compound, in test [14], the half-maximal activity concentration (AC50) was 20 µM (active). Further, the compound was called inactive in [2], in test [3], in test [6], in [7], in test [8] and in test [9]. Further, the outcome in test [11] and in test [15] was inactive.

Take `Cc1ccn2nc(S(=O)(=O)Nc3c(F)cccc3F)nc2n1`: the outcome in test [1], in test [16], in [3], in test [4], in [5] and in test [6] was inactive. Further, the result in [7], in test [17], in [18], in test [8], in test [19] and in test [10] was inactive. The outcome in test [11], in test [12], in test [13], in test [14] and in [15] was inactive.

Regarding `O=c1ccc(=O)[nH][nH]1`, the result in [1], in test [16], in test [3], in test [4], in test [5] and in test [6] was inactive. Besides, the compound was called inactive in [17], in test [18], in test [8], in [19], in test [9] and in [10]. Also, the outcome in test [11], in test [12], in [13], in test [14] and in test [15] was inactive.

As for `CCC(CC)Nc1c([N+](=O)[O-])cc(C)c(C)c1[N+](=O)[O-]`, the outcome in test [1], in [2], in test [3], in test [18], in [8] and in test [19] was inactive. Moreover, in test [11], the outcome was inactive. The AC50 in [4] is 29.2 µM (active); in [5], 73.2 µM (active); in [6], 27.6 µM (active); in test [10] it was 31.2 µM (active); in test [12], 36.6 µM (active); in [13] it was 22.4 µM (active). The half-maximal activity concentration (AC50) was 36.2 µM (active) in [14] and 23.8 µM (active) in test [15].

Turning to `CCOP(=S)(OCC)Oc1cc(C)nc(C(C)C)n1`, the result in [1], in test [2], in [3], in test [4], in [6] and in test [8] was inactive. The compound was called inactive in test [19], in test [9], in [10], in test [11], in [12] and in [13]. In addition, the outcome in test [14] and in test [15] was inactive. The AC50 in [5] was 50 µM (active).

As to `CSc1nnc(C(C)(C)C)c(=O)n1N`, the outcome in test [1], in test [3], in [20], in [4], in test [7] and in [17] was inactive. Moreover, the result in test [8], in test [19], in test [9], in test [10], in test [11] and in test [12] was inactive. The result in test [13] and in test [15] was inactive.

As to `CC1(C(=O)Nc2ccc(O)c(Cl)c2Cl)CCCCC1`, the result in test [1], in test [2], in [3], in [4], in test [18] and in test [8] was inactive. In addition, the result in test [10], in test [11], in test [12], in test [13], in test [14] and in test [15] was inactive. The results for the AC50 in test [5] and in [6] were 50 µM (active) and 9.83 µM (active), respectively.
